# Compound activity (PubChem BioAssay)
# Shown are actives, neighbours in structure and some others; about 18% of the full set was active somewhere.
# Six1-Eya2 inh: inhibitors of human Six1/Eya2 interaction | AlphaScreen GST-Six1/His-Eya2 binding, biochemical; hits give low values | activity change, % (test concentration not listed) | 360,000 tested, 0.56% active | Q15475+O00167; in the data active = activity change below about -65%; inconclusive = mostly about -30% to -63%
#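 GST-Six1 + His-Eya2 (5X stock: 250/500 nM); Tris pH 8.0, 300 mM NaCl, 0.05% BSA, 0.02% Tween 20; GSH donor/Ni acceptor beads; 1 h 37 °C dark; AlphaScreen readout.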
# TDP1 cell CPT: DT40-hTDP1 cell growth loss with CPT. chicken DT40 Tdp1-/-;hTDP1 cells + 20 nM CPT, ATP luminescence, 48 h. Potency, µM (doses to about 46.2 µM), for the others: top-dose activity change, negative = growth inhibition, usual class: inhibitors. 420,000 tested, 12% active; also: potency is read from the fitted curve at half-maximal effect; nearly all actives have a fitted effect of over 55% in size
#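 Chicken DT40 Tdp1-/- cells complemented with human TDP1, 400 cells/well, exposed to compounds plus 20 nM camptothecin for at least 48 h at 37 C; viability read as ATP content by CellTiter-Glo luminescence.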
# TDP1 cell noCPT: qHTS for Inhibitors of human tyrosyl-DNA phosphodiesterase 1 (TDP1): qHTS in cells in absence of CPT; 420,000 tested, 15% active; Potency, µM (highest dose often 46.2 µM), for inactives: at the top dose activity change, negative = growth inhibition, most hits filed as inhibitors; DT40 Tdp1-/- hTDP1 cells, no CPT, ATP luminescence, 48 h; also: potency is read from the fitted curve at half-maximal effect; nearly all actives have a fitted effect of over 55% in size
#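 Compound effects on proliferation are scored in DT40 Tdp1-/-;hTDP1 cells in the absence of CPT. ATP levels (CellTiter-Glo luminescence) are recorded after a ≥48 hr, 37 °C incubation.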
# IL1B secr inh: blocks inflammasome-driven IL-1 beta release; THP-1 LPS/ATP IL-1B secretion, AlphaLISA, 16 h; hits give low values; 360,000 tested, 4.7% active; activity change, % at 57.5 µM; in the data active = activity change below about -50%; inconclusive = mostly about -30% to -49%
#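 THP-1 cells pretreated 1 hr with compounds (up to 57.5 uM final), then stimulated with LPS (250 ng/mL final) plus ATP (1.25 mM final); secreted IL-1B measured by AlphaLISA after 16 hr, decreased signal indicating inhibition.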
# TDP1 block: TDP1 (human) enzyme inhibition | Q9NUW8 | AID 485290 | Potency, µM (titrated, usually from 130 µM), without a hit: at the highest dose activity change, negative = inhibition, actives largely listed as inhibitors | 350,000 tested, 0.28% active | recombinant TDP1, AlphaScreen DNA substrate cleavage; also: potency is read from the fitted curve at half-maximal effect; nearly all actives have a fitted effect of over 40% in size
# Target sequence (Q9NUW8 whole entry, looked up): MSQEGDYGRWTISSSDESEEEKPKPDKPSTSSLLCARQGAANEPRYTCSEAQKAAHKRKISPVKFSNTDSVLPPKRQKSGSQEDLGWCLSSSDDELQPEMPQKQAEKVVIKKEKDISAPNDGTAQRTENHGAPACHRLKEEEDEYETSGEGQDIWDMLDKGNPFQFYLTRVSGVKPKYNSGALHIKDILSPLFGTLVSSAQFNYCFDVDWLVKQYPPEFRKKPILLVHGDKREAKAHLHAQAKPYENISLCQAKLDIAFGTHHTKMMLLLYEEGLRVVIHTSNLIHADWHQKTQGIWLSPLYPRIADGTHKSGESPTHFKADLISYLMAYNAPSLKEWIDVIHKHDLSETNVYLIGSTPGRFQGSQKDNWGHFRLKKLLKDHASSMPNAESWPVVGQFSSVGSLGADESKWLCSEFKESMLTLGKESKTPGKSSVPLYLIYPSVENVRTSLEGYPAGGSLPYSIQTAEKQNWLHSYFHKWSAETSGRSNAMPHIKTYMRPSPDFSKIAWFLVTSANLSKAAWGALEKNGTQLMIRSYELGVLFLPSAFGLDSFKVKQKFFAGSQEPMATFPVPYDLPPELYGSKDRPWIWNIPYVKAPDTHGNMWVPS
#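 Recombinant E. coli-expressed Tdp1 (1 nM) preincubated with compound 15 min at RT, then 5'-biotin/3'-phosphotyrosine-FITC DNA substrate (15 nM) added for 5 min. AlphaScreen beads (10 ug/ml) added, 10 min RT; tyrosine-FITC cleavage read as signal loss.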
# CtBP-E1A inh: CtBP/E1A binding inhibition | AlphaScreen GST-E1A/His-CtBP binding, 1536-well; hits give low values | activity change, % (test concentration not listed) | 340,000 tested, 0.49% active; in the data active = activity change below about -65%; inconclusive = mostly about -30% to -63%
#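 Homogeneous bead-based format: GST-tagged E1A captured on glutathione donor beads, His-tagged CtBP on nickel acceptor beads; compounds precede bead addition by 2 h at 37 °C.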
# Active calls of the source: *; ? = inconclusive; . = no result shown; ! = not confirmed by another sample; [ ] = dose if it differs, or a comment. Unless noted, calls follow the shape of the dose curve; as a rule, active = well fitted curve in the direction sought with a large enough effect; inconclusive = small, poorly fitted or top-dose-only effect, or another doubt; inactive = no such curve, though single readings can be large; an effect the other way counts as inactive or inconclusive. % is scaled to controls: 0 for no effect and ±100 for the full control effect.
SMILES,Six1-Eya2 inh,TDP1 cell CPT,TDP1 cell noCPT,IL1B secr inh,TDP1 block,CtBP-E1A inh
Cc1ccc2c(CN3CCOCC3)cc(=O)oc2c1C,4,9%,-3%,5,.,0
O=C(NC1CCC(=O)N(CCSc2ccccc2)CC1)OCc1ccccc1 (configuration not stated),-8,?,16µM*,15,.,-7
CN(C)c1ccc(N=Nc2ccccc2C(=O)OCC(=O)N2CCCC2)cc1,?,?,-94%,-18,5%,-30
Cn1c(=O)[nH]c(=O)c2c1nc(CN1CCN(c3ccccc3F)CC1)n2CCCc1ccccc1,-2,?,14µM*,-18,6%,8
Cc1ccc(NC(=O)C(=O)NCC2(c3ccccc3)CCCC2)cc1Cl,.,-9%,-20%,.,2%,.
O=C(Nc1cccc(Cl)c1)c1ccc2c(=O)n3c(nc2c1)CCCCC3,-18,23µM*,?,-74*,4%,-7
O=C(Nc1cccc(S(=O)(=O)N2CCCC2)c1)c1cccc(S(=O)(=O)N2CCOCC2)c1,-9,?,?,50,0%,.
COc1cc(O)c(C(CCN2CCCC(C)C2)c2ccc3c(c2)OCO3)c(OC)c1 (configuration not stated),-19,16µM*,16µM*,0,13%,-23
COc1ccc(Nc2nnc(C)c(=O)[nH]2)cc1,5,-8%,0%,49,2%,9
CC(=NO)c1ccc2c(c1)C(=NO)c1ccccc1-2,-8,16µM*,21µM*,-9,.,0
CCOC(=O)c1ccc(NCc2nc3ccccc3[nH]2)cc1,-8,16µM*,16µM*,13,-5%,0
CCCn1c(SCC(=O)Nc2cc(S(=O)(=O)N3CCOCC3)ccc2OC)n[nH]c1=O,1,-18%,-22%,-20,-3%,0
Cc1ccc(C(=O)CCC(=O)Nc2ccc(C)cc2C)cc1,.,-8%,-1%,.,-4%,.
COc1ccc(S(=O)(=O)N(CC(=O)Nc2cccc(C(F)(F)F)c2)c2ccc(C)cc2)cc1,.,?,23µM*,.,.,.
CC(=O)c1ccc(Nc2nc(C(N)Cc3ccc(N)cc3)cs2)cc1 (configuration not stated),-7,?,?,-12,.,-20
CCCCN(C(=O)c1cc(-c2ccco2)nc2ccccc12)c1c(N)n(CCC)c(=O)[nH]c1=O,-18,-6%,-12%,-5,28µM*,.
CSc1cccc(CN2CCC(Oc3cccc(C(=O)N4CCCC4)c3)CC2)c1,-11,?,?,?,4%[56.1 µM],-15
CC(CNC(=O)c1ccc2c(c1)nc1n2CCOC1)c1ccccc1 (configuration not stated),.,-2%,-18%,.,5%,.
CS(=O)(=O)Nc1cccc(-c2nc(N3CCOCC3)c3ccccc3n2)c1,.,-12%,-20%,.,4%,.
CCOC(=O)/C=C/C(=O)Nc1ccc(S(=O)(=O)Nc2c(C)cc(C)cc2C)cc1,1,7.3µM*,16µM*,-72*,3%,5
COc1ccccc1CNC(=O)Nc1nc(C(N)CCc2ccccc2)cs1 (configuration not stated),-12,18µM*,18µM*,?,.,-8
Cc1ccccc1/C=C/c1nc2ccccc2c(=O)[nH]1,6,16µM*,?,35,2%,4
CCC(C)Sc1cc(-c2nc3ccc(Cl)cn3c2NC2CCCCC2)ccc1OC (configuration not stated),-16,16µM*,15µM*,-74*!,1%,-1
Cn1c(SCC(=O)Nc2cccc(F)c2)nc2c(c1=O)SCC2,-12,15µM*,18µM*,8,0%,-3
Cc1ccc(-n2c(C)cc(/C=N/NC(=O)c3ccncc3)c2C)cc1,-9,?,-17%,11,8%,-10
SMILES,Six1-Eya2 inh,TDP1 cell CPT,TDP1 cell noCPT,IL1B secr inh,TDP1 block,CtBP-E1A inh
Cc1ccc(NCCC(=O)c2cccs2)cc1Cl,-15,7.3µM*,9.2µM*,0,3%,-7
O=C(c1cc(-c2cccc(O)c2)on1)N1CCOCC1,3,-15%,-7%,?,-2%,-8
O=C(Nc1cccc(C(F)(F)F)c1)c1cccnc1NCCc1ccccc1,40,?,16µM*,-67*,4%,7
COc1ccc(CCNC(=O)/C=C/c2cc(OC)c(OC)c(OC)c2)cc1OC,7,-28%,?,0,3%,16
CCC(C(=O)Nc1cccc(S(=O)(=O)N(C)c2ccccc2)c1)c1ccccc1 (configuration not stated),0,18µM*,18µM*,-1,1%,9
Fc1cccc2sc(Nc3nc4c(F)cccc4s3)nc12,-14,?,13µM*,17,5%,-7
O=C(CCn1cnc2ccccc2c1=O)Nc1nc(-c2ccc(Br)cc2)cs1,-7,?,16µM*,-9,3%,-7
CC(C)[C@H](NS(=O)(=O)c1cccc(C(F)(F)F)c1)C(=O)OCC(N)=O,8,3%,-15%,12,0%,6
CCN(CC)c1ccc(C(=O)NNC(=O)c2cccn2C)cc1,-5,-27%,-27%,1,0%,-19
O=C(OCc1ccc(O)cc1)c1c(-c2ccsc2)oc2ccc(N3CCOCC3)cc12,-1,18µM*,13µM*,-13,.,5
Cc1cccc(N(C)c2nc3ccccc3c3nnc(C)n23)c1,.,?,29µM*,.,0%,.
O=C(COC(=O)/C=C/c1ccc(Cl)cc1Cl)Nc1cccc(S(=O)(=O)NC2=NCCC2)c1,-18,-28%,0%,-10,.,-17
O=C(NCCc1ccccc1)c1cc(-c2ccco2)on1,2,6.3µM*,?,0,-11%[56.1 µM],1
